Giardia FBPA inh = inhibitors of Giardia lamblia fructose-1,6-bisphosphate aldolase | purified Giardia FBPA | Potency, µM (doses to about 59.6 µM), for inactives: top-dose activity, negative = inhibition, actives largely listed as inhibitors | AID 2451 | A8B2U2 | actives 0.71% (n = 290,000); further: potency means the concentration at half of the fitted maximal effect; on the % scale 0 is the no-effect control and ±100 the full control effect; nearly all actives have a fitted effect of over 55% in size
Target sequence (A8B2U2 whole entry, looked up): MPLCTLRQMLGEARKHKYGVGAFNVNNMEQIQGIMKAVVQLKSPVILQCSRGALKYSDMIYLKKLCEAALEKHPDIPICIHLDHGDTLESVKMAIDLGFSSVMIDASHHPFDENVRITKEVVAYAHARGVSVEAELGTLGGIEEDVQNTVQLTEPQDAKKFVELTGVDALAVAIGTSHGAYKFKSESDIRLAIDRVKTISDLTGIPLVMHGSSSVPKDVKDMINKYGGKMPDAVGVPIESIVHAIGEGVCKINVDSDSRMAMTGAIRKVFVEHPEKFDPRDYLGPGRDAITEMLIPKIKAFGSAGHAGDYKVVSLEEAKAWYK
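40 nM FBPA preincubated 10 min at RT with compound (up to 57.5 uM final), then substrate plus GAPDH/TPI/NAD/arsenate coupling and diaphorase/resazurin added. Fluorescence read after 20 min at RT, 525/598 nm.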
Pf growth 48h = P. falciparum growth inhibition at 48 hours (one generation). actives 5.9% (n = 310,000). Potency, µM (titrated, usually from 28.7 µM), for inactives: at the highest dose activity change, negative = inhibition, usual class: inhibitors. P. falciparum luciferase growth in erythrocytes, 48 h; further: potency means the concentration at half of the fitted maximal effect; on the % scale 0 is the no-effect control and ±100 the full control effect
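Read-out is firefly luciferase luminescence from an integrated reporter in P. falciparum, so falling signal marks reduced parasite growth. Infected erythrocytes were at 2% hematocrit and 0.1% parasitemia (final) in Albumax-supplemented RPMI 1640.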
Shiga toxin inh = Shiga toxin inhibition | Vero cells, Shiga toxin protein synthesis inhibition reporter | inhibition, % at 38.7 µM | actives 9.2% (n = 290,000) | AID 2315; in the data active means inhibition mostly above about 28%, no sharp cut-off; inactive means mostly below about 43%; further: 0% is about no effect
NS1 inh = influenza NS1 inhibition; actives 0.4% (n = 270,000); Potency, µM (titrated, usually from 46.1 µM), for inactives: top-dose activity, positive = more growth; calls by dose curve; further: potency means the concentration at half of the fitted maximal effect; actives are rising curves; nearly all actives have a fitted effect of over 50% in size
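Read-out: OD600 growth recovery of NS1-expressing budding yeast. Cells grown overnight at 30C in -URA glucose medium, washed, resuspended and diluted 1:100 in 2% galactose assay medium, pH 6.0. Same strain lacking NS1 served as positive control.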
Pf growth 96h = P. falciparum growth inhibition at 96 hours. P. falciparum luciferase reporter growth, 96 h. actives 6.9% (n = 320,000). Potency, µM (highest dose often 28.7 µM), for the others: top-dose activity change, negative = inhibition, most hits filed as inhibitors; further: potency means the concentration at half of the fitted maximal effect; on the % scale 0 is the no-effect control and ±100 the full control effect
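Cell-based qHTS: luciferase-tagged P. falciparum in erythrocytes (2% hematocrit, 0.05% parasitemia final) incubated with compounds for 96 hours, 37 C, 5% CO2; luciferase detection reagent then added and luminescence measured.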
Cycloheximide cs = counter-screen for Shiga toxin inhibitors: cycloheximide protein synthesis inhibition; cell reporter, cycloheximide protein synthesis inhibition counterscreen; max response, %; actives 12% (n = 300,000); AID 2314; in the data active means max response mostly above about 13%, no sharp cut-off; inactive means mostly below about 14%; further: read at 38.3 µM for the half of the compounds with a filed dose; 0% is about no effect
* marks the source's active call; other numbers are inactive results; u = inconclusive; x = not tested or not shown; ! = not active in a repeat; [ ] = dose if it differs, or a comment. This is a sample that favours compounds with a hit; in the whole collection about 21% have one here. Unless noted, the call rests on the fitted dose curve; in most records, active means well fitted curve in the direction sought with a large enough effect; inconclusive means small, poorly fitted or top-dose-only effect, or another doubt; inactive means no such curve, though single readings can be large; an effect the other way counts as inactive or inconclusive.

SMILES | Giardia FBPA inh | Pf growth 48h | Shiga toxin inh | NS1 inh | Pf growth 96h | Cycloheximide cs
Cc1cccc(OCC(=O)Nc2nc(-c3ccncc3)cs2)c1 | x | -8.8% | x | x | 6.9% | x
O=C(CN1CC[n+]2c(-c3cccs3)csc21)c1ccc(-c2ccccc2)cc1 | 4.1% | 13.1µM* | 29.7 | u | u | 9.1
COc1ccc(Nc2nc(-c3ccccc3)c3ccccc3n2)cc1 | 0.8% | 5.8% | 12.6 | -11.9% | -89.6% | -5.4
O=C(Nc1nccs1)c1cc(-c2ccncc2)nc2ccccc12 | 0.8% | u | 2.2 | x | u | 10.8
CCCOc1ccc(/C(O)=C2/C(=O)C(=O)N(CCCn3ccnc3)C2c2cccnc2)cc1 (stereo unspecified) | -3.0% | -20.7% | -5.0 | -45.5% | 2.8% | -3.1
Cc1ccc(C(=O)NNC(=O)c2ccc(NC(=O)C(C)(C)C)cc2)cc1 | 4.8% | 5.9% | 2.4 | 17.3% | 14.7µM* | 0.7
O=C(c1ccccc1)N1CCN(c2ncccn2)CC1 | 4.8% | 9.2% | 6.1 | 7.8% | 61.7% | -2.2
O=C(O)c1ccncc1.O=C(O)c1ccncc1.[NH2-].[NH2-].[Pt] | x | x | x | 2.6% | x | x
COCCNC(=O)c1ccc2ccccc2n1 | -2.7% | 14.6% | 33.5 | -9.0% | 16.4% | 26.5*
COc1ccc(OCCCC(=O)OC(C)C(=O)Nc2ccc(S(N)(=O)=O)cc2)cc1 (stereo unspecified) | x | -17.5% | x | x | 6.9% | x
Cc1ccc(C(=O)Nc2ccccc2N2CCOCC2)cc1S(=O)(=O)N1CCOCC1 | x | 13.1µM* | x | x | u | x
CC1CCCC(C)N1C(=C(Cl)Cl)C(=C1SCCS1)[N+](=O)[O-] (stereo unspecified) | -7.4% | -28.7% | 22.5 | x | u | 7.8
CCOC(=O)C1=C(C)NC(=O)CC1c1cc2c(cc1[N+](=O)[O-])OCO2 (stereo unspecified) | 12.6µM* | -4.9% | -4.5 | x | u | -6.2
O=C(COc1ccc(Cl)cc1Cl)NNC(=S)NCc1ccco1 | 5.3% | 28.3% | 21.9 | -8.9% | 0.1% | 16.6*
CC(=O)OC1CC[C@]2(C)C(=CCC3C4CCC(C(C)CCCC(C)C)[C@]4(C)CCC32)C1 (stereo partly specified) | 1.5% | x | x | x | x | x
CC1=NN(C(C#N)c2ccccc2)C(C)(C)C1 (stereo unspecified) | -0.8% | 28.4% | -7.2 | -0.7% | 6.4% | -1.7
NS(=O)(=O)c1ccc(NC(=O)Nc2ccc3c(c2)OCO3)cc1 | -7.4% | u | 96.3* | 21.5% | u | 40.9*
Cn1c(/C=C/c2cccc([N+](=O)[O-])c2)nc2ccccc2c1=O | 4.0% | 14.8% | -14.4 | -1.0% | u | -1.6
CC(=O)c1ccc(-c2ccc(C(=O)N3CCN(c4ccc(F)cc4)CC3)o2)cc1 | -8.3% | -11.2% | 19.0 | x | 11.7µM* | 20.6*
COc1cccc(Nc2nc3ccccc3n3cnnc23)c1 | 1.2% | x | 65.6 | -8.6% | u | 14.5*
CCCCOc1ccc(C(=O)Nc2ccc(SC(F)F)cc2)cc1OC | 1.0% | 9.7% | 7.2 | 7.1% | -27.1% | -2.0
COCCN1Cc2cccc(C(=O)Nc3cc(C)cc(C)c3)c2C1=O | 4.8% | -12.3% | -2.9 | -6.5% | 5.2% | 0.6
Cc1ccc(S(=O)(=O)NCc2cc(=O)n(C)c(=O)n2C)cc1C | -1.5% | 24.3% | 3.6 | 24.7% | 47.2% | -1.0
COc1ccc(NC(=O)c2c(F)c(F)c(F)c(F)c2F)cc1Cl | 2.9% | -6.8% | 23.7 | -7.1% | x | 6.3
CCCCNC(=O)[C@]1(C)CCC[C@@]2(C)C3CC[C@@]4(C)C[C@]3(CCC21)CC4=O (stereo partly specified) | x | 19.7% | x | x | u | x
SMILES | Giardia FBPA inh | Pf growth 48h | Shiga toxin inh | NS1 inh | Pf growth 96h | Cycloheximide cs
Cc1occc1C(=O)N/N=C/C(Br)=C\c1ccccc1 | -8.2% | 204.3% | 49.7* | -46.4% | 1.31µM* | 43.2*
O=C(NCc1ccco1)C1CCN(C(=O)c2ccc([N+](=O)[O-])cc2)CC1 | 8.3% | -7.9% | 9.4 | 9.8% | 114.3% | 7.3
COc1ccc(Nc2nc(-c3cccs3)cs2)c(OC)c1 | u | x | 105.8* | -4.9% | 179.9% | 45.9*
N#C/C(=C\c1ccc(O)c(O)c1)C(N)=S | 14.1µM* | x | x | x | x | x
Nc1nc2ccc(Oc3ccccc3)cc2s1 | -8.3% | 165.7% | 69.6* | -100.3% | x | 30.4*
Cc1cnccc1CN(C)Cc1nc(Cc2ccccc2Cl)no1 | -4.7% | 9.28µM* | -15.7 | 3.6% | -25.2% | 12.0
CCOc1ccc(/C=C/C(=O)Nc2cccc(C(C)=O)c2)cc1 | -6.8% | 122.7% | 64.3* | -3.1% | u | 27.3*
OCC1(CCOc2ccccc2)CCN(CCCn2cccn2)CC1 | 5.0% | 40.2% | 4.3 | -0.4% | 10.4µM* | -2.1
CCCc1cc2c(=O)c(-c3ccc4c(c3)OCCO4)c(C)oc2cc1OS(C)(=O)=O | 1.2% | u | 23.9 | 23.4% | u | 3.3
CCOc1ccc(OCc2ccc(C(=O)N3N=C(C(F)F)CC3(O)C(F)F)o2)cc1 (stereo unspecified) | -0.1% | 36.6% | 3.0 | 2.1% | x | 9.6
CCN1C(=NCCOC)N[C@@H](CCc2ccccc2)[C@H](C(=O)OC)[C@H]1C | 21.5% | 1.4% | 1.6 | -7.5% | 16.5µM*! | -4.9
CN(Cc1nccs1)C(=O)C1CCC(=O)N(Cc2ccccc2F)C1 (stereo unspecified) | -2.0% | 7.6% | -12.2 | 0.6% | u | 9.7
Cc1cc(NC(=O)COc2ccc(C(C)(C)C)cc2)no1 | -9.2% | 16.7% | 49.8* | -7.2% | 27.7% | 31.7*
COCc1cccc(NC(=O)CCc2ccccc2)c1 | 0.0% | 50.1% | 49.2* | -9.0% | -13.5% | 18.3*
CC(=O)Nc1ccc(Nc2cc(C(C)C)nc3c(-c4ccccc4)c(C)nn23)cc1 | -16.2% | u | 18.3 | -56.5% | 13.1µM* | 7.2
O=C(CSc1nnc(CNC(=O)c2ccccc2)o1)NCc1ccc2c(c1)OCO2 | x | 8.9% | -3.8 | 0.9% | u | 5.4
CCn1cc(CNC(=O)NC2CCCCC2)c(C)n1 | 2.8% | 55.3% | 64.6* | 3.3% | -18.5% | 19.2*
O=C1C2CCN(CC2)C1Cc1ccc(OCc2ccccc2)cc1 (stereo unspecified) | -4.3% | 0.0% | 21.9 | -1.5% | 24.2% | 22.9*
CCOc1ccc(Oc2ccc(Cl)cc2N)cc1 | -17.1% | 18.8% | 28.6* | x | 30.9% | 24.4*
CCc1nnc(NC(=O)CSc2ccc(-c3nc4ccc(C)cc4[nH]3)cn2)s1 | -11.8% | 81.0% | 50.8* | 19.2% | u | 32.5*
O=C(c1cccc(-c2ccccc2F)c1)N1CC[C@@H](N2CCC(O)CC2)[C@H](O)C1 | -1.4% | -1.6% | -6.3 | u | 3.3% | -3.0
Cc1c(-c2nc(-c3ccncc3)no2)cccc1[N+](=O)[O-] | 6.9% | 30.0% | 24.7 | 1.0% | 25.0% | 0.9

Screening results (PubChem)
